Source: ChEMBL document CHEMBL3988442, “University of Dundee, Small-Polar-MMV Screening Library” (2021)

Experiments:
[1] = target: T1, Aspartate--tRNA(Asp/Asn) ligase (Mycobacterium tuberculosis (strain ATCC 25618 / H37Rv)) (UniProt P9WFW3); experiment: Assay for Asp RNA synthetase-1 from Mycobacterium tuberculosis; assay type: functional; design: scale not given: direction of the effect not stated beside the values; conditions: 30 µM; further: in the data most compounds retested in dose-response had high values
T1 sequence (whole entry): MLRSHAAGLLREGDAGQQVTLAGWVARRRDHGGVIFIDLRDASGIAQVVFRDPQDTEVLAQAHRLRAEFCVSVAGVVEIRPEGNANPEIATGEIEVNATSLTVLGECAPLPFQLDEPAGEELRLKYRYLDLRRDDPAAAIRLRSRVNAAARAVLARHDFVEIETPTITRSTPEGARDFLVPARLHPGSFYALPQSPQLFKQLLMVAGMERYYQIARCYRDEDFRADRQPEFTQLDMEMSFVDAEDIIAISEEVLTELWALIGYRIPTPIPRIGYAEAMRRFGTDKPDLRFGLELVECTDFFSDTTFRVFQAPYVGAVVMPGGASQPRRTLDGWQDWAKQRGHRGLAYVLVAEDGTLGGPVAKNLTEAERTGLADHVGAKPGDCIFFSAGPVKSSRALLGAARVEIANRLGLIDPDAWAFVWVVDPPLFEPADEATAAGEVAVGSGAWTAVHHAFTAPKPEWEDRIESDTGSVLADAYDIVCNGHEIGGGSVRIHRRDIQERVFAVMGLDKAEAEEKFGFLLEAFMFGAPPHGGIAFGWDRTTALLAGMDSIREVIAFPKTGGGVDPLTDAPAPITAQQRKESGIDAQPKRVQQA

[2] = target: Shiga toxin 2 (Escherichia coli O157:H7) (UniProt P09385+P09386); experiment: E. coli 0.157:H7 Shiga Toxin SOP - stx2 screening assay; assay type: functional; design: scale not given: direction of the effect not stated beside the values; conditions: 30 µM

Row | SMILES | Percent Effect [1] | Percent Effect [2]
1 | Cc1cc(C(=O)N2CCc3nnc(N(C)C)cc3C2)c(C)n1C1CC1 | 0.451% | -0.445%
2 | Cc1nc(COc2ccc(CNCC3CN(C)CCO3)cc2)cs1 (centres undefined) | 5.51% | -13.8%
3 | Cc1nn(C)c(Cl)c1CNCc1cccnc1N1CCN(C)CC1 | -1.56% | -1.67%
4 | CCc1nc(C)ncc1C(=O)N1CCCC(n2nc(C)nc2C)C1 (centres undefined) | -3.03% | 0.321%
5 | COc1ccc(Nc2nc3c(C)nn(C)c3c(=O)n2C)c(OC)c1 | 6.63% | -34.2%
6 | O=C(NCc1ccc(-n2cncn2)nc1)c1ccc2c(c1)CCO2 | -1.77% | 12.9%
7 | COc1cccc(CN2CCCC3(CCN(C(=O)[C@H]4CCCO4)C3)C2)c1 (some centres undefined) | 2.84% | 5.38%
8 | Cc1csc(C2CCCCN2C(=O)CN(C)C2CC2)n1 (centres undefined) | -4.06% | -4.47%
9 | Cc1nc(CN(C)C(=O)Nc2cnn(CC3CCCO3)c2)cs1 (centres undefined) | 2.17% | -5.02%
10 | Cc1c(C2CCCN(C(=O)Cc3ccccn3)C2)n2c(nc1=O)CCC2 (centres undefined) | 2.63% | -14.2%
11 | Cc1cccc(-n2c(C)cc(C(=O)N3CCn4c(C)nnc4C3)c2C)c1 | 3.51% | 36.2%
12 | CCN(CC)C(=O)c1nnc2ccc(N3CCOCC3)cc2n1 | -5.17% | -18.6%
13 | CCCN(CC1COc2ccccc2O1)C(=O)CCn1cncn1 (centres undefined) | -2.54% | 34.4%
14 | CC(=O)Nc1nc(CN2CCCC2Cn2cc(C)cn2)cs1 (centres undefined) | -2.91% | -25.9%
15 | NCC(c1ccccc1)N1CCc2sccc2C1 (centres undefined) | -4.25% | -7.32%
16 | CCC(C)(NCC(=O)Nc1nc(C)cs1)c1nc(C)cs1 (centres undefined) | 2.89% | -28.4%
17 | Fc1cccc(N2CCCC3(CN(Cc4ccncc4)CCO3)C2)c1 (centres undefined) | 5.63% | -4.22%
